Measured values taken from PubChem BioAssay (NCATS).
Records with an inconclusive call do not appear. Where a call stands in place of a potency, no number is given. The source made the active and inactive calls. Calls follow the shape of the dose curve; as a rule, active = well fitted inhibition curve with a large enough effect; inconclusive = small, poorly fitted or top-dose-only effect; inactive = no such curve, though single readings can be large or run the other way. Where a SMILES comes first, the peptide text is derived from it. The star is where a group is joined. Cbz = O=C(OCc1ccccc1)*; CH2Cl = ClC*

How the values were obtained:
[1] = tested on: Zika virus NS2B-NS3 protease (unlinked complex); experiment: Primary screen GU Rhodamine qHTS for Zika virus inhibitors: Unlinked NS2B-NS3 protease assay (AID 1347159); also: nearly all actives have a fitted effect of over 60% in size
How it was run: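 Enzyme 25 nM in Tris-HCl pH 8.0 + 0.01% Tween 20; compounds up to 114 microM, 15 min RT dark; + Rhod110 substrate 1.5 microM; read t0 and 15 min; delta fluorescence → % inhibition → 4-parameter Hill fit.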

[2] = tested on: Zika virus NS2B-NS3 protease (linked construct); experiment: Primary screen NINDS Rhodamine qHTS for Zika virus inhibitors (AID 1347160); also: nearly all actives have a fitted effect of over 55% in size
How it was run: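 Enzyme (25 nM, linked NS2B-NS3) was preincubated 15 min with compound in 10 mM Tris-HCl pH 8.0, 0.01% Tween 20. Rhodamine110 substrate (1.5 microM) was then added and fluorescence read at start and after 15 min.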
Potency is read from the fitted curve at half-maximal effect.

Compound: C=C(C)C(=O)O[C@H]1[C@H]2C(=C)C(=O)O[C@@H]2/C=C(\CO)CC/C=C(/C=O)[C@@H]1O
- Potency [1]: inactive
- Potency [2]: inactive

Compound: CC(C)NC(=O)N1CC[C@H](N=C2Nc3cc(F)ccc3N(CC(F)F)c3ccc(Cl)cc32)C1
- Potency [1]: inactive
- Potency [2]: inactive

Compound: O=C(NCCCc1ccccc1)c1cccc(-c2cc(O)c3ncccc3c2)c1
- Potency [1]: 89.1 µM (active)
- Potency [2]: inactive

Compound: C[C@H](Nc1cc2c(-c3ccc4c(c3)OCO4)noc2cn1)c1ccccc1
- Potency [1]: inactive
- Potency [2]: inactive

Compound: C[C@@H](N[C@H]1CCCC[C@@H]1NC(=O)c1ccc(Cl)cc1)c1cccc2ccccc12
- Potency [1]: inactive
- Potency [2]: inactive

Compound: CC1CCC(=O)CC(SCC(O)C(=O)O)CCC(=O)O1 (configuration not stated)
- Potency [1]: inactive
- Potency [2]: inactive

Compound: O=C(OC1CN2CCC1CC2)N1CCc2ccccc2C1c1ccccc1 (configuration not stated)
- Potency [1]: inactive
- Potency [2]: inactive

Compound: CC(C)NCCCn1c(Sc2cc3c(cc2I)OCO3)nc2c(N)ncnc21
- Potency [1]: inactive
- Potency [2]: inactive

Compound: CCOC(=O)N1CCC(N2CCC[C@@H](NC(=O)c3ccccc3C)C2)CC1
- Potency [1]: inactive
- Potency [2]: inactive

Compound: CC(C)C[C@H](NC(=O)CNC(=O)OCc1ccccc1)C(=O)N[C@@H](Cc1ccccc1)C(=O)CCl (Cbz-Gly-Leu-Phe-CH2Cl)
- Potency [1]: inactive
- Potency [2]: inactive

Compound: CCC1C(=O)N(C)c2cnc(Nc3ccc(C(=O)NC4CCN(C)CC4)cc3OC)nc2N1C1CCCC1 (configuration not stated)
- Potency [1]: inactive
- Potency [2]: inactive

Compound: CCOc1nc(NC(=O)Cc2cc(OC)ccc2OC)cc(N)c1C#N
- Potency [1]: inactive
- Potency [2]: inactive

Compound: CC#CCn1c(N2CCCC(N)C2)nc2c1c(=O)n(Cc1nc(C)c3ccccc3n1)c(=O)n2C (configuration not stated)
- Potency [1]: inactive
- Potency [2]: inactive

Compound: Cc1cc2c(c(=O)o1)C=C1CC[C@H]([C@H](C)Cn3cnc(=N)c4[nH]cnc43)C[C@@H]1O2
- Potency [1]: inactive
- Potency [2]: inactive

Compound: CC12CCC(OC3OC(CO)C(O)C(O)C3OC3OC(CO)C(O)C(O)C3O)CC1CCC1C2CCC2(C)/C(=C3/COC(=O)C3)CCC12O (configuration not stated)
- Potency [1]: inactive
- Potency [2]: inactive

Compound: Cc1ccc(NC(=O)C(C)C)cc1C1CCN(Cc2ccc(Oc3ccc(F)c(F)c3)cc2)CC1
- Potency [1]: inactive
- Potency [2]: inactive

Compound: CCCCOC(=O)NS(=O)(=O)c1sc(CC(C)C)cc1-c1ccc(Cn2ccnc2)cc1
- Potency [1]: 31.6 µM (active)
- Potency [2]: inactive

Compound: C=C1C(=O)O[C@@H]2/C=C(/C)[C@@H](OC(C)=O)C/C=C(\C)C[C@@H](OC(=O)/C(=C/CO)CO)[C@@H]12
- Potency [1]: inactive
- Potency [2]: inactive

Compound: CC1=C(C(=O)Nc2cc(Cl)ccc2Cl)C(c2ccco2)C2=C(CCCC2=O)N1 (configuration not stated)
- Potency [1]: inactive
- Potency [2]: inactive

Compound: NC(=O)c1cnc(N[C@@H]2CCCC[C@H]2N)nc1Nc1cccc(-n2nccn2)c1
- Potency [1]: inactive
- Potency [2]: inactive

Compound: Cc1noc(C)c1-c1cc(O)cc(C(O)c2ccccc2)c1 (configuration not stated)
- Potency [1]: inactive
- Potency [2]: inactive

Compound: C/C=C/C1=CC2=C(CO1)C(=O)C(C)(OC(=O)c1c(C)cc(O)cc1OC)C(O)C2 (configuration not stated)
- Potency [1]: inactive
- Potency [2]: inactive

Compound: C[C@@H]1C[C@H](C)CN(CCC(=O)Nc2ccc(Br)cc2)C1
- Potency [1]: inactive
- Potency [2]: inactive

Compound: C=CC(=O)N1CC(N2CCN(C(=O)CNc3cc(C4CC4)c(Cl)cc3O)CC2)C1
- Potency [1]: inactive
- Potency [2]: inactive

Compound: CC[C@@H](C)Nc1cc(C(=O)NC2CC3CC[C@@H](C2)N3c2ccc(C(=O)C3CC3)cn2)c(C)cc1C(N)=O (some centres not stated)
- Potency [1]: inactive
- Potency [2]: inactive

Compound: CC(C)C(C)C(O)C1CC23CC(=O)C4(O)C(=C2CCC3C1C)C=CC1(O)CC(O)CCC14C (configuration not stated)
- Potency [1]: inactive
- Potency [2]: inactive

Compound: Cc1ccc(S(=O)(=O)N2CCC[C@H]2c2ccc(F)cc2)cc1
- Potency [1]: inactive
- Potency [2]: inactive

Compound: CN[C@@H]1[C@H](O[C@H]2[C@H](O[C@@H]3[C@@H](O)[C@H](O)[C@@H](N=C(N)N)[C@H](O)[C@H]3N=C(N)N)O[C@@H](C)[C@]2(O)CO)O[C@@H](CO)[C@H](O)[C@H]1O
- Potency [1]: inactive
- Potency [2]: inactive

Compound: C=C1C(=O)O[C@@H]2/C=C(\C)CC/C=C(\C)CC[C@@H]12
- Potency [1]: inactive
- Potency [2]: inactive

Compound: Fc1ccc(-c2nc(-c3ccccc3F)[nH]c2-c2ccncc2)cc1
- Potency [1]: inactive
- Potency [2]: inactive

Compound: N#Cc1ccc(Nc2nc(-c3ccc(O)cc3O)cs2)cc1C(F)(F)F
- Potency [1]: 10 µM (active)
- Potency [2]: 17.8 µM (active)

Compound: Cc1cc(NC(=O)NCCN2CCC(O)(Cc3ccccc3)CC2)c2ccccc2n1
- Potency [1]: inactive
- Potency [2]: inactive

Compound: CC(C)n1c(=O)c(C(=O)NC2CC3CCC(C2)N3C[C@@H](O)CN(C)S(C)(=O)=O)cc2ccccc21 (some centres not stated)
- Potency [1]: inactive
- Potency [2]: inactive

Compound: Fc1ccc(N2CCCCC2)c(NC(=S)c2ccncc2)c1
- Potency [1]: inactive
- Potency [2]: inactive

Compound: Cc1nc(C#Cc2ccnc(Cl)c2)c(C)n1-c1ccc(F)cc1
- Potency [1]: inactive
- Potency [2]: inactive

Compound: C[C@H](Oc1cc(-c2cnn(C3CCNCC3)c2)cnc1N)c1c(Cl)ccc(F)c1Cl
- Potency [1]: inactive
- Potency [2]: inactive

Compound: O=C(CSc1nc2ccccc2c(=O)n1-c1ccccc1)Nc1ccc2c(c1)CCC2
- Potency [1]: inactive
- Potency [2]: inactive

Compound: C=C1C(=O)OC2/C=C(\C)CC/C=C(\C)CC(OC(C)=O)C12 (configuration not stated)
- Potency [1]: inactive
- Potency [2]: inactive

Compound: CC1(C)CC[C@]2(C(=O)O)[C@H](O)C[C@]3(C)C(=CCC4[C@@]5(C)CC[C@H](O[C@@H]6O[C@H](CO[C@@H]7OC[C@H](O)[C@H](O)[C@H]7O[C@@H]7OC[C@H](O)[C@H](O)[C@H]7O)[C@@H](O)[C@H](O)[C@H]6O)C(C)(C)C5CC[C@]43C)[C@@H]2C1 (some centres not stated)
- Potency [1]: inactive
- Potency [2]: inactive

Compound: Nc1cccc(CNC(=O)c2ccc(Oc3ccc(OCc4cccc(F)c4)cc3)nc2)c1
- Potency [1]: inactive
- Potency [2]: inactive

Compound: Clc1ccc(Cn2c(Cc3ccccc3)nc3ccccc32)cc1
- Potency [1]: inactive
- Potency [2]: inactive

Compound: Cc1cc(C(=O)Nc2cc(Nc3ccc4c(/C=C/c5ccccn5)n[nH]c4c3)ccc2F)n(C)n1
- Potency [1]: inactive
- Potency [2]: inactive

Compound: COc1ccc(-c2cc3onc(-c4ccncc4)c3c(=O)n2C)cc1
- Potency [1]: inactive
- Potency [2]: inactive

Compound: c1ccc(-c2cnn3cc(-c4ccc(OCCN5CCOCC5)cc4)cnc23)cc1
- Potency [1]: inactive
- Potency [2]: inactive

Compound: Cc1cc(C(C)Nc2ccccc2C(=O)O)c2nc(N3CCOCC3)cc(=O)n2c1 (configuration not stated)
- Potency [1]: inactive
- Potency [2]: inactive

Compound: C=C[C@]1(C)C[C@H](O)[C@H]2C(=C)C(=O)O[C@@H]2[C@H]1C(=C)CO
- Potency [1]: inactive
- Potency [2]: inactive
